Legend:
Experiment in all cases: PBM binding z-score (relative to random genomic background probes); higher = stronger binding; sequences stand for … in GC…GCGATTGACAGCGTAGAATGAAGG
[1] = system: FXR:RXRa (NR concentration 270 nM, RXRa partner concentration 90 nM)
In short: (§1)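 Each nuclear receptor dimer, without ligand, was incubated for 1 h on custom Agilent 4×180K protein-binding microarrays. Binding was detected with antibodies against each partner (one per run), and scanned fluorescence was regression-normalized. The binding z-scores are referenced to random human genomic background probes.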

[2] = system: LXRa:RXRa (NR concentration 270 nM, RXRa partner concentration 90 nM)
In short: as §1

[3] = system: LXRa homodimer (NR concentration 270 nM)
In short: as §1

[4] = system: LXRb:RXRa (NR concentration 270 nM, RXRa partner concentration 90 nM)
In short: as §1

[5] = system: LXRb homodimer (NR concentration 270 nM)
In short: as §1

[6] = system: PPARa:RXRa (NR concentration 270 nM, RXRa partner concentration 90 nM)
In short: as §1

[7] = system: PPARg:RXRa (NR concentration 180 nM, RXRa partner concentration 90 nM)
In short: as §1

[8] = system: PPARg:RXRa 270nM:90nM, anti-RXR (NR concentration 270 nM, RXRa partner concentration 90 nM)
In short: as §1

[9] = system: PPARg:RXRa 30nM:10nM, anti-RXR (NR concentration 30 nM, RXRa partner concentration 10 nM)
In short: as §1

[10] = system: PPARg:RXRa 90nM:30nM, anti-RXR (NR concentration 90 nM, RXRa partner concentration 30 nM)
In short: as §1

[11] = system: PPARg:RXRa DBDmut IVT, anti-RXR (DBD mutation: RXRa K156A/R161A, NR concentration 270 nM, RXRa partner concentration 90 nM)
In short: as §1

[12] = system: PPARg:RXRa IVT, anti-PPARg (NR concentration 270 nM, RXRa partner concentration 90 nM)
In short: as §1

[13] = system: PPARg DBDmut:RXRa IVT, anti-PPARg (DBD mutation: PPARg1 K132A/R137A, NR concentration 270 nM, RXRa partner concentration 90 nM)
In short: as §1

[14] = system: PPARg DBDmut IVT, anti-PPARg (DBD mutation: PPARg1 K132A/R137A, NR concentration 270 nM)
In short: as §1

[15] = system: PPARg homodimer (NR concentration 180 nM)
In short: as §1

[16] = system: PXR:RXRa (NR concentration 270 nM, RXRa partner concentration 90 nM)
In short: as §1

[17] = system: PXR homodimer (NR concentration 270 nM)
In short: as §1

[18] = system: RARa:RXR (NR concentration 270 nM, RXRa partner concentration 90 nM)
In short: as §1

[19] = system: RARa homodimer (NR concentration 270 nM)
In short: as §1

[20] = system: RARb:RXRa (NR concentration 270 nM, RXRa partner concentration 90 nM)
In short: as §1

Sequence	PBM binding z-score [1]	PBM binding z-score [2]	PBM binding z-score [3]	PBM binding z-score [4]	PBM binding z-score [5]	PBM binding z-score [6]	PBM binding z-score [7]	PBM binding z-score [8]	PBM binding z-score [9]	PBM binding z-score [10]	PBM binding z-score [11]	PBM binding z-score [12]	PBM binding z-score [13]	PBM binding z-score [14]	PBM binding z-score [15]	PBM binding z-score [16]	PBM binding z-score [17]	PBM binding z-score [18]	PBM binding z-score [19]	PBM binding z-score [20]
CGTTCAAGGTCAAGGTCAGTGAAAGAGACTCGAA	8.13	5.69	1.57	5.06	1.66	6.33	6.87	6.8	3.49	5.56	4.65	5.44	0.946	1.3	3.58	5.02	1.3	5.02	1.49	5.9
GCTTGTAGATCGAGGTTAAGAAAGACTAAGCTAA	0.262	1.09	-0.228	0.65	-0.682	1.68	-0.0308	0.648	-0.204	0.479	0.155	0.569	-0.125	0.233	0.235	0.519	-0.12	1.03	0.293	0.634
ACTCGGAGAACAAAGGTCAGAGCTACGCCAGTGA	3.2	3.85	1.8	3.29	0.2	4.69	5.98	5.81	4.63	6.07	0.49	2.78	0.171	-0.0554	1.94	3.41	0.0377	3.89	0.493	4.21
GCAGACAGGTGAAACGTAGGTAACTCAGGGTGGC	-0.116	0.0027	-0.589	-0.409	-0.785	0.799	0.792	0.526	-0.444	-0.0243	1.69	0.679	-0.482	-0.518	-0.211	-0.374	-0.933	0.315	-0.166	0.76
ATCTCTAGGTAAGACTAAGTTCAGTGAAGAACGC	0.633	0.867	0.705	0.595	0.815	0.936	0.481	1.71	0.577	1.75	1.81	1.37	0.418	0.902	1.48	1.83	1.82	1.14	0.975	1.19
GCGAGTGGGGCATCAGCAGGTTACCATAACTTAA	-0.42	-0.14	-0.135	1.15	0.239	1.15	0.528	0.575	-0.218	0.332	3.22	2.59	-0.589	-0.427	0.496	0.25	-0.251	0.531	-0.613	0.812
AGTCAAAGTTCACTAGGTAATGTAAGATTCAGCT	4.99	4.85	2.91	3.07	0.939	4.58	7.06	6.01	3.43	5.25	2.34	4.44	1.59	2.13	2.35	4.01	2.75	3.26	1.29	4.78
TAGCCTAGGTCATGGGCCCGTATACCACGCGAAC	4.69	3.5	0.466	2.77	-0.0336	4	3.44	3.32	0.723	2.09	1.21	3.21	-0.0541	-0.484	1.07	1.92	-0.637	2.86	0.106	3.81
CCAGCTAGGTCATGGTCAGCTAATCTACAGTATG	3.52	2.28	0.125	1.63	-0.361	3.57	2.98	3.29	0.995	2.17	4.7	4.17	0.901	0.516	1.52	1.12	-0.327	2.34	0.48	3.97
GGTTACGGGTCAAAGGTTATAGCATGAATAGAAT	7.96	5.86	0.937	5.95	0.466	7.09	11.1	9.43	8.67	10.2	3.06	6.69	1.77	1.31	2.81	6.3	0.489	8.27	1.03	4.72
CAAACTAGGTCATGGTCAAAGTCGGTTTGTGCCA	3.73	2.64	0.245	1.94	0.0742	4.74	8.15	6.86	4.7	6.63	8.43	8.57	2.9	1.82	2.21	1.75	-0.231	2.44	0.58	4.01
GGAACGAGGGCACAGTTGATAGCATCTGTCGACG	0.318	0.136	-0.684	-0.053	-0.903	1.95	3.25	3.63	1.56	3.28	3.74	3.92	0.579	-0.629	0.434	0.227	-0.335	0.367	-0.231	2.02
CGTCCAAGGTCAAGGTCAGTGAAAGAGACTCGAA	7.52	5.66	1.09	4.51	0.985	6.12	6.53	6.21	2.56	4.65	3.52	4.76	0.429	0.164	4.38	4.81	1.28	5.07	1.75	5.75
CGAACTAGGTCAGAACAGGAAAGTGAAGGATGAT	0.901	0.447	-0.258	0.38	-0.116	3.21	5.08	4.29	1.92	3.33	7.16	6.78	2.1	0.812	0.835	0.0929	-0.161	0.482	-0.00201	2.72
TAGCCTAGGTCATGGGCCGGTATACCACGCGAAC	4.76	3.42	0.261	2.72	0.0172	4.23	3.35	3.56	0.856	2.46	1.46	3.44	-0.00724	-0.404	1.23	1.8	-0.488	2.94	-0.0532	3.9
TCGAGTAGGTTAGGGGCATGCAGAATGGCGTCGA	0.354	0.125	-0.474	0.49	-0.161	1.29	0.641	1.68	0.979	1.27	1.92	1.32	-0.639	-1.3	0.568	0.108	-0.44	0.383	-0.355	1.2
GCTCGGCGGACAAGGTCAGAGCTTTGTCCGTAGA	1.19	1.42	-0.598	0.784	-1.28	2.03	-0.519	0.435	-0.807	-0.297	-0.55	0.128	-1.6	-1.83	-0.129	1.55	-0.547	1.95	-0.932	2.81
GCGACTGGGGCAAAGCTGGTTACCATAAGGTTGG	-0.489	-0.411	-0.621	-0.147	-0.966	0.78	0.929	1.26	-0.311	0.816	4.32	3.14	-0.175	-0.912	-0.562	-0.523	-0.799	-0.0421	-0.562	0.598
AGAATGAGGTTATGAAGATCAGGGAATTGCGGTC	1.75	1.53	0.162	1.04	-0.127	2.86	1.68	2.1	1.05	1.61	3.44	2.45	0.386	-0.347	0.625	1.18	0.111	1.87	0.262	1.7
TAGCCTAGGTCAGTCAGGGGCCAGTATAGAAAGC	1.42	0.48	-0.418	0.85	-0.405	1.46	0.583	1.04	-0.0718	0.829	0.759	1.71	0.0282	-0.431	0.236	0.48	-0.639	1.32	-0.63	3.21
CCTAGTTGGTCTAGGTCACACACGCTATAGGTAC	1.54	1.66	1.3	1.68	0.465	2.18	1.42	1.53	0.318	0.958	2.17	3.05	0.258	0.48	2.14	1.4	0.764	2.1	1.82	2.63
ACTAGCATGCCAAGGGTCACTCAAGATTAGTCCG	2.51	2.97	0.285	2.95	0.101	4.14	5.14	6.08	3.82	6.39	0.455	2.66	-0.409	0.469	2.73	3.31	-0.0678	4.02	0.721	3.38
CCAGACAGGTGAAAGGTAACCCAGTCTGGTACGC	0.66	0.713	-0.512	0.445	-0.0532	3.4	5.86	5.65	3.97	5.97	1.94	3.53	-0.215	-0.209	0.618	0.694	-0.254	1.53	0.316	1.27
TCAGTCAGGTGAAGGTAACTCAGGTACGCAGTCG	1.03	1.75	-0.167	0.908	0.224	1.1	0.838	2.17	3.25	2.69	2.31	1.88	0.527	-0.686	0.571	0.5	0.129	0.701	0.00869	1.52
ATCTCTAGTTAACAAGTTCAGTGAAAGAGAGGAC	0.682	1.12	0.782	0.883	1.22	0.724	0.29	0.54	0.48	0.596	0.0329	0.697	1.35	1.03	0.961	1.81	2.1	0.902	1.15	1.49
TCTAGTTGGTCAAACGTCACACACTCGAAATGCG	0.778	0.664	0.422	0.693	0.281	2.06	3.61	4.92	4.37	5.13	3.29	2.32	0.65	1.11	1.05	0.699	0.241	0.948	0.646	1.2
CCTGCTAGGTCTTGGTCAGCTAATCTACAGTATG	-0.4	-0.437	-0.451	-0.509	-0.639	-0.469	-0.371	-0.599	-0.683	-0.872	0.846	-0.117	-0.408	-1.03	-0.24	-0.552	-0.561	-0.0179	-1.02	0.537
CGTCAAAGTTCAACCAAGGTAACGTAAAGCACGC	7.34	6.27	4.15	4.07	1.7	5.02	5.31	5.53	2.39	4.77	0.703	2.22	0.566	0.664	3.1	5.55	4.15	4.39	1.73	5.25

From the supplement of paper PMC6555819
